# Out of some 52,000 compounds screened, about 4,300 (8.3%) were called active. Only a selection was taken, and actives are over-represented in it overall. Unmarked numbers belong to inactive results. Rule as the data show it: active = survival mostly below about 52% (no sharp cut-off); inactive = mostly above about 56%.
# System: DeltatarO mutant
# Assay: growth inhibition of S. aureus wild type versus tarO mutant, primary screen, teichoic acid synthesis inhibitors, RN4220, OD600 (AID 463173)
# Details: OD600, 18 h, stronger effect = lower value, screened at 18.75 µg/mL (by protocol)
row,SMILES,survival
1,CCOC(=O)c1cc2c(=O)n3ccccc3nc2n(CC(C)C)c1=NC(=O)COc1ccc(Cl)cc1,136%
2,COc1ccc(OC)c(-c2cc(C(=O)NC(C)c3ccccc3)no2)c1 (stereo unspecified),-14% (active)
3,CCN(Cc1ccccc1)S(=O)(=O)c1cc(Br)cc2c1N(C(=O)C1CC1)CC2,58%
4,COC(=O)c1sccc1S(=O)(=O)N(CC(=O)NCc1ccc(C)cc1)c1ccc(C)c(C)c1,68%
5,O=C(COc1ccccc1)Nc1c(Cl)ccc2nsnc12,74%
6,O=C(c1ccccc1)N(Cc1nc2ccccc2c(=O)[nH]1)C1CCCC1,70%
7,Cc1nc(-c2ccc(C)c(N3CCN(C(=O)Nc4cccc(Cl)c4C)CC3)c2)no1,88%
8,O=C(CN(C(=O)Cn1nnc(-c2ccc(F)cc2)n1)c1ccccc1C(F)(F)F)NCc1ccco1,98%
9,Cc1ccccc1-c1nc2cc(NC(=O)Cc3ccc(Cl)cc3)ccc2o1,66%
10,O=C(CCn1cnnn1)Nc1cc(C(F)(F)F)cc(C(F)(F)F)c1,69% (active)
11,COc1ccc(-c2nsc(NC(=O)c3ccccc3Br)n2)cc1,34% (active)
12,Cc1ccc(-n2nc3c(N4CCC(C(=O)N5CCCCC5)CC4)nnc(C)c3c2C)cc1,85%
13,Cc1cccc(N2CCN(C(=O)c3ccc(NC(=O)c4nsc5ccccc45)cc3)CC2)c1C,76%
14,Cc1ccc(Cn2c(CNS(=O)(=O)c3ccc(F)c(Cl)c3)nc3cccnc32)cc1,126%
15,Cc1[nH]n2c(=O)cc(-c3ccccc3Cl)nc2c1-c1ccccc1,-3% (active)
16,O=C1c2[nH]nc(-c3ccccc3O)c2C(c2ccccc2F)N1Cc1ccncc1 (stereo unspecified),94%
17,Cc1cc(=O)n(CC(=O)NC(C)c2ccccc2)c2c1c(C)nn2C (stereo unspecified),66%
18,COc1ccc(S(=O)(=O)Nc2cc(-c3cn4ccc(C)cc4n3)ccc2C)cc1OC,62%
19,Cc1cccc(-c2noc(-c3ccccc3OCC(=O)Nc3ccccc3[N+](=O)[O-])n2)c1,94%
20,Cc1oc2ncn(CC(C)C)c(=O)c2c1C(=O)NCCCN1CCCCC1C (stereo unspecified),87%
21,CCN(CC)S(=O)(=O)c1ccc2c(c1)c(=O)c(C(=O)NCc1ccccc1Cl)cn2C,61%
22,COc1ccc(-c2cnnn2-c2ccc(NC(=O)c3ccc(S(=O)(=O)N(C)C)cc3)cc2)cc1,81%
23,COc1ccc(-c2noc(-c3ccccc3NC(=O)c3cc(OC)c(OC)c(OC)c3)n2)cc1,34% (active)
24,Cc1ccc(Nc2c(-c3ccc(O)cc3)nc3cccc(C)n23)cc1,84%

row,SMILES,survival
1,Cc1oc(-c2cccc(Cl)c2)nc1CSc1nncn2c1cc1occc12,103%
2,Cc1ccc(NC(=O)CSc2nc3c(c(=O)[nH]2)CN(Cc2ccccc2)CC3)cc1Cl,70%
3,C=CCNC(=O)CN1CCC(n2c(C)nc3cc(C(F)(F)F)ccc32)CC1,95%
4,CCOc1ccc(-n2c(-c3ccc(Br)cc3)cc3c2CC(C)(C)CC3=O)cc1,17% (active)
5,CCOC(=O)C(Cc1c[nH]c2ccccc12)NC(=O)COc1ccc(CC)cc1 (stereo unspecified),33% (active)
6,CCOc1ccc(/C=C/c2nc(C#N)c(NCc3ccc(OC)cc3)o2)cc1,68%
7,CCOC(=O)c1c(NC(=O)COc2cccc(C)c2C)sc2c1CCC(CC)C2 (stereo unspecified),59%
8,Cc1ccc(S(=O)(=O)NNC(=S)NCC2CCCO2)cc1 (stereo unspecified),69%
9,O=C(NCCc1ccccc1)c1cc2sccc2n1Cc1ccc(F)cc1,72%
10,O=C1C2=C(Nc3ccccc3SC2c2ccc(Cl)c(Cl)c2)c2ccccc21 (stereo unspecified),22% (active)
11,O=C(Cn1cnc2ccccc2c1=O)NCCC(=O)Nc1ccc(F)cc1,85%
12,CCc1ccc(C(=O)c2cnc3ccc(F)cc3c2S(=O)(=O)c2ccccc2)cc1,123%
13,O=S(=O)(c1ccc2ccccc2c1)n1nc(-c2ccco2)nc1NCc1ccc(F)cc1,106%
14,O=C(NC1CC(=O)N(c2ccc(F)cc2)C1)c1ccc(S(=O)(=O)N2CCOCC2)cc1 (stereo unspecified),93%
15,CCC(=O)C1=C(c2ccc(OC)c(OC)c2)N(C(=O)CC)n2c(nnc2-c2ccc(C)cc2)S1,68%
16,CC(C)(C)NC(=O)c1cccc(NC(=O)c2ccco2)c1,101%
17,Cc1ccc(N(Cc2cccs2)C(=O)c2ccc(Br)o2)cc1,73%
18,CCCC(=O)N1CC(=O)Nc2ccc(Cl)cc2C1c1ccccc1 (stereo unspecified),69%
19,Cc1ccc(C)c(Cn2c(=O)n(-c3ccc(Cl)cc3)c(=O)c3c(C)c(C)sc32)c1,76%
20,Cc1ccn2c(Nc3ccccc3C)c(-c3ccccn3)nc2c1,11% (active)
21,Cc1cc(-c2ccc(C)c(S(=O)(=O)NCc3cccs3)c2)on1,72%
22,O=C(Nc1cccc(C(F)(F)F)c1)c1cc(-c2ccc3c(c2)OCCO3)on1,116%
23,CCN(C(=O)CSc1nc2ccccc2nc1Cc1cccc(OC)c1)c1cccc(C)c1,0% (active)
24,O=C(Nc1ccccc1Cl)N1CCc2ccccc2C1,91%

row,SMILES,survival
1,CC1CCN(C(=O)c2cc(-c3ccc(Cl)cc3)on2)CC1,66%
2,Cc1ccccc1OCCSc1nc2ccc(NC(=O)c3ccccc3)cc2s1,57%
3,COc1ccc(NC(=O)CCn2c(-c3ccc(F)cc3)cc(C(C)=O)c2C)c(OC)c1,124%
4,Cc1cc(C)cc(Nc2cc(-c3ccccc3)nc(C)n2)c1,8% (active)
5,O=c1cc(-c2ccccc2)nc(SCc2nc(-c3ccccc3Cl)no2)[nH]1,69%
6,N#Cc1c(N)nc2c(c1-c1ccccc1)CCCC2,102%
7,CCc1ccccc1NC(=O)C1CCN(C(=O)N2CC(C)Oc3ccc(Cl)cc32)CC1 (stereo unspecified),55% (active)
8,CC(=O)N(Cc1cccnc1)c1nc2c(C)c(C)ccc2s1,72%
9,CCOCCCN(Cc1ccco1)C(=O)c1cc2c(s1)-c1c(C)cccc1OC2,-3% (active)
10,CC(C)COc1cccc(C(=O)Nc2ccc(-c3nc4ncccc4o3)cc2)c1,65%
11,CCN(CC)CCNC(=O)c1nn(C)c2c1CS(=O)(=O)c1ccccc1-2,59%
12,COCCNC(=O)C(=O)Nc1c2c(nn1-c1ccccc1)CS(=O)(=O)C2,92%
13,CCc1ccc(CNC(=O)c2c(C)oc3ncn(CC(C)C)c(=O)c23)cc1,88%
14,COc1cccc2[nH]c(C(=O)NCc3ccc4c(c3)CCN4C(=O)c3ccc(F)cc3)cc12,84%
15,O=C(CC1N=C2c3ccccc3N=C(SCc3ccccc3Cl)N2C1=O)NCc1cccs1 (stereo unspecified),66%
16,c1ccc(-c2nc(N3CCCCC3)c3ccccc3n2)cc1,96%
17,COc1cc2c(=O)n(CCC(=O)NCC3CCCO3)c(=O)n(CC(=O)Nc3ccc(C)cc3)c2cc1OC (stereo unspecified),92%
18,CCCN(CCC)C(=O)CSc1nc2sc3c(c2c(=O)n1-c1ccccc1)CCN(C(C)=O)C3,178%
19,COc1ccc(-c2cc(C(F)(F)F)n3nc(C(=O)NCC45CC6CC(CC(C6)C4)C5)cc3n2)cc1OC,137%
20,Cc1cccc(C(=O)Nc2ccc(OCc3cc(=O)n4ccc(C)cc4n3)cc2)c1,81%
21,Cc1cc(Nc2ccc(Cl)cc2C)nc(-n2nc(C)cc2C)n1,74%
22,Cc1ccc(C)c(CSc2cn(CCNC(=O)c3ccccc3F)c3ccccc23)c1,35% (active)
23,Cc1cc(OC(C)C(=O)N(Cc2ccc(N(C)C)cc2)Cc2ccco2)ccc1Cl (stereo unspecified),67%
24,O=C(COCc1cc(-c2ccc(F)cc2)on1)Nc1cccc(Cl)c1Cl,46% (active)

row,SMILES,survival
1,CCN(C1CCCCC1)S(=O)(=O)c1ccc(S(=O)(=O)NC2CC2)cc1,90%
2,CCOc1ccc(CCNC(=O)C2COc3ccccc3C2)cc1OCC (stereo unspecified),0% (active)
3,CCC(Sc1nnc(-c2ccc(OC)cc2)c(-c2ccc(OC)cc2)n1)C(=O)Nc1cccc(OC)c1 (stereo unspecified),94%
4,CN(C)CCCN(C(=O)c1cccs1)c1nc2ccc(F)cc2s1,92%
5,Cc1cccc(N2CCn3c2nc2c3c(=O)n(CCCc3ccccc3)c(=O)n2C)c1,76%
6,O=C(c1cccn1-c1nnc(N2CCCC2)s1)N1CCN(c2ccccc2)CC1,25% (active)
7,O=C(c1cc(=O)c2cc(Cl)ccc2o1)N(Cc1ccccc1)C1CCS(=O)(=O)C1 (stereo unspecified),51%
8,COc1cccc(NC(=O)c2sc3nc(C)c(C(=O)Nc4ccc(C)cc4C)c(-c4ccc(C)o4)c3c2N)c1,39% (active)
9,c1ccc(C(c2cccs2)c2c[nH]c3ccccc23)cc1 (stereo unspecified),-1% (active)
10,Cc1ccc(CCNc2nc3ccccc3c3nc(-c4ccccc4)nn23)cc1,44% (active)
11,CC(C)c1ccc(CN(C(=O)c2cc3ccccc3oc2=O)C2CCS(=O)(=O)C2)cc1 (stereo unspecified),51%
12,CC(C)(C)C(=O)Nc1ccc(Cl)c(-c2nc3ccccc3[nH]2)c1,44%
13,CC(=O)c1ccc(NC(=O)c2cc(C3CC3)nc3c2c(C)nn3-c2ccc(C)cc2)cc1,46% (active)
14,Cc1ccc2oc(-c3ccc(Cl)c(NC(=O)c4ccc(-c5ccccc5[N+](=O)[O-])o4)c3)nc2c1,74%
15,Cc1ccc(-c2noc(CCCC(=O)NCc3ccco3)n2)cc1,53%
16,Cc1ccc(-n2ncc(C(=O)NCCN3CCc4ccccc4C3)c2C2CCN(C(=O)OC(C)(C)C)CC2)c(C)c1,64%
17,COCCCNC(=O)CSc1nc2nc(C)c(Cc3ccccc3Cl)c(C)n2n1,61%
18,CCCCOc1ccccc1C(=O)N(Cc1cccc(F)c1)C1CCS(=O)(=O)C1 (stereo unspecified),75%
19,CCSc1ncc(Cl)c(C(=O)Nc2c(C(=O)Nc3ccc(Cl)cc3)oc3ccccc23)n1,105%
20,COc1cc(C(=O)Nc2ccc(NC(=O)c3ccc(Br)cc3)cc2)cc(OC)c1OC,75%
21,COCCn1c(C)cc(O)c(C(c2ccccc2F)N2CCN(c3ccccc3)CC2)c1=O (stereo unspecified),79%
22,COc1ccc(Cn2c(C(=O)O)c(CNCc3cccs3)c3ccc(C)cc32)cc1,89%
23,COC(=O)c1ccc(CSc2nc3c([nH]c4ccccc43)c(=O)n2-c2cccc(Cl)c2)o1,79%
24,CCc1ccc(S(=O)(=O)c2cn(C)c3cc(OC)c(OC)cc3c2=O)cc1,121%

# Source: PubChem BioAssay AID463173 (ICCB-Longwood Screening Facility, Harvard Medical School, 2010)
